Data published in paper PMC5540273 (PLoS ONE, 2017).

The compounds below were run on CAMK4. Settings: concentration: 1 μM, replicates: in singlicate; n = 1.
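Also: KINOMEscan kinase panel screen.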

| SMILES | %Inh [%] |
| --- | --- |
| O=C(Nc1n[nH]c2cc(-c3cccs3)ccc12)C1CC1 [SB-731284] | 0 |
| Fc1cc(Cl)ccc1Nc1ccnc2cc(-c3ccc(CN4CCSCC4)o3)ccc12 [GW560106] | 0 |
| Fc1cc(Cl)ccc1Nc1ccnc2cc(-c3ccc(CN4CCOCC4)o3)ccc12 [GW560109] | 13 |
| COc1ccc(NC(=O)c2ccoc2)cc1-c1ccc(C(=O)NCC2CC2)cc1 [GW810437] | 19 |
| COC(=O)Nc1nc2ccc(Oc3ccc(CC(=O)Nc4cc(C(F)(F)F)ccc4F)cc3)cc2[nH]1 [GW680903] | 0 |
| O=C(Nc1n[nH]c2nc(-c3cccc(O)c3)ccc12)C1CC1 [SB-711805] | 0 |
| Cc1cccc(Nc2nc(N[C@H]3CCCC[C@H]3N)ncc2C(N)=O)c1.Cl [GSK986310] | 72 |
| CCn1c(-c2nonc2N)nc2c(-c3ccccc3)ncc(OCCCN)c21.O=C(O)C(F)(F)F.O=C(O)C(F)(F)F [GSK260205] | 8 |
| COc1ccc(C)c(Nc2ccnc(Nc3ccc(-c4cnc[nH]4)cc3)n2)c1.Cl [GW784041] | 30 |
| CS(=O)(=O)c1cccc(CNc2nc(Nc3ccc4c(c3)CCC(=O)N4)ncc2C(F)(F)F)c1 | 0 |
| O=C(O)C(F)(F)F.O=c1[nH]ccc2nc(N[C@@H]3CCNC3)nc(Nc3ccc4c(c3)S(=O)(=O)CC4)c12 [GSK2181306] | 98.5 |
| COc1cc(Nc2nccc(N3CCC(NS(=O)(=O)c4ccc(NC(C)=O)cc4)CC3)n2)cc(OC)c1OC [GSK1379825] | 0 |
| CN(C)CCNS(=O)(=O)c1ccc(-c2ccnc3[nH]ccc23)cc1 [GSK977620] | 57 |
| Nc1cccc(-c2ccc3c(N)n[nH]c3c2)c1 [GSK2193613] | 0 |
| Cc1ccc(NC(=O)c2ccnc(N3CCCCC3)c2)cc1-c1ccc(C(=O)NCC2CC2)cc1 [GW775610] | 10 |
| c1ccc(Oc2ccc(Nc3ccnc4cc(-c5ccc(CN6CCCCC6)o5)ccc34)cc2)nc1 [GW567143] | 0 |
| CC(C)c1nc(-c2cccc(NS(=O)(=O)c3c(F)cccc3F)c2)c(-c2ccnc(Nc3ccc(N4CCOCC4)nc3)n2)s1.Cl [GSK1723980] | 0 |

| SMILES | %Inh [%] |
| --- | --- |
| CN(c1ccc(NC(=O)N2CCN(CCCN3CCOCC3)CC2)cc1)c1ccnc(Nc2ccc(CS(C)(=O)=O)cc2)n1.Cl [GW830899] | 0 |
| Cn1cc(-c2ccc3c(c2)CCN3C(=O)Cc2cc(F)cc(F)c2F)c2c(N)ncnc21 [GSK2634140] | 0 |
| CC(C)NCC(Cc1ccccc1)NC(=O)c1cc(Br)c(-c2ccnc3[nH]ccc23)s1.Cl.Cl (stereo not drawn) [GSK1383281] | 29 |
| COc1cccc(C2=C(Nc3cccc(O)c3)C(=O)NC2=O)c1 [SB-390771] | 0 |
| COc1cccc(CC(=O)N2CCc3cc(-c4cn(C)c5ncnc(N)c45)ccc32)c1 [GSK2608899] | 13 |
| O=C(Nc1n[nH]c2nc(-c3ccccc3O)ccc12)C1CC1 [SB-711880] | 0 |
| N#CC1(c2cccc(C(=O)Nc3cccc(Oc4ccc5nc(NC(=O)C6CC6)sc5n4)c3)c2)CC1 | 2 |
| COc1cc(Nc2nccc(N3CCC(NC(=O)Nc4ccc5c(c4)OCO5)C3)n2)cc(OC)c1OC (stereo not drawn) [GSK1379766] | 0 |
| Cc1ccc(-c2ccc3occ(-c4ccc(S(C)=O)cc4)c3c2)nn1 (stereo not drawn) | 18 |
| CN(c1ccc(F)c(NC(=O)c2cccc(OC(C)(C)C#N)c2Cl)c1)c1ccc2nc(NC(=O)C3CC3)sc2n1 | 0 |
| CN(c1ccc2c(c1)nc(NCc1ccccc1)n2C)c1ccnc(Nc2ccc(CS(C)(=O)=O)cc2)n1.Cl [GW811603] | 0 |
| Nc1ncc(-c2ccc3nccc(-c4ccncc4)c3c2)cc1S(=O)(=O)N1CCCCC1 [GSK1693850] | 0 |
| Nc1ncc(-c2cn[nH]c2)c2scc(-c3ccc4c(c3)CCN4C(=O)Cc3ccccc3)c12 [GSK2593067] | 0 |
| CN(C)c1ncnc2nc[nH]c12 [SKF-31736] | 0 |
| Cl.Cl.NC(CNC(=O)c1cc(Br)c(-c2ccnc3[nH]ccc23)s1)c1ccccc1 (stereo not drawn) [GSK1322949] | 0 |
| CNc1nccc(-c2ccc3c(N)n[nH]c3c2)n1 [GSK2206003] | 0 |
